Legend:
[1] = molecular target: Tyrosine-protein kinase Fer (Homo sapiens) (UniProt P16591); details: at 1 µM
[2] = molecular target: Tyrosine-protein kinase Fes/Fps (Homo sapiens) (UniProt P07332); details: at 0.1 µM
[3] = molecular target: Tyrosine-protein kinase Fes/Fps (Homo sapiens) (UniProt P07332); details: at 1 µM
[4] = molecular target: Fibroblast growth factor receptor 1 (Homo sapiens) (UniProt P11362); details: at 0.1 µM
[5] = molecular target: Fibroblast growth factor receptor 1 (Homo sapiens) (UniProt P11362); details: at 1 µM
[6] = molecular target: Fibroblast growth factor receptor 2 (Homo sapiens) (UniProt P21802); details: at 0.1 µM
[7] = molecular target: Fibroblast growth factor receptor 2 (Homo sapiens) (UniProt P21802); details: at 1 µM
[8] = molecular target: Fibroblast growth factor receptor 3 (Homo sapiens) (UniProt P22607); details: at 0.1 µM
[9] = molecular target: Fibroblast growth factor receptor 3 (Homo sapiens) (UniProt P22607); details: at 1 µM
[10] = molecular target: Fibroblast growth factor receptor 4 (Homo sapiens) (UniProt P22455); details: at 0.1 µM
[11] = molecular target: Fibroblast growth factor receptor 4 (Homo sapiens) (UniProt P22455); details: at 1 µM
[12] = molecular target: Tyrosine-protein kinase Fgr (Homo sapiens) (UniProt P09769); details: at 0.1 µM
[13] = molecular target: Tyrosine-protein kinase Fgr (Homo sapiens) (UniProt P09769); details: at 1 µM
[14] = molecular target: Vascular endothelial growth factor receptor 1 (Homo sapiens) (UniProt P17948); details: at 0.1 µM
[15] = molecular target: Vascular endothelial growth factor receptor 1 (Homo sapiens) (UniProt P17948); details: at 1 µM
[16] = molecular target: Receptor-type tyrosine-protein kinase FLT3 (Homo sapiens) (UniProt P36888); details: at 0.1 µM
[17] = molecular target: Receptor-type tyrosine-protein kinase FLT3 (Homo sapiens) (UniProt P36888); details: at 1 µM
[18] = system: T1, Receptor-type tyrosine-protein kinase FLT3 (Homo sapiens), P36888 [D835Y]; details: at 0.1 µM
T1 sequence (whole entry): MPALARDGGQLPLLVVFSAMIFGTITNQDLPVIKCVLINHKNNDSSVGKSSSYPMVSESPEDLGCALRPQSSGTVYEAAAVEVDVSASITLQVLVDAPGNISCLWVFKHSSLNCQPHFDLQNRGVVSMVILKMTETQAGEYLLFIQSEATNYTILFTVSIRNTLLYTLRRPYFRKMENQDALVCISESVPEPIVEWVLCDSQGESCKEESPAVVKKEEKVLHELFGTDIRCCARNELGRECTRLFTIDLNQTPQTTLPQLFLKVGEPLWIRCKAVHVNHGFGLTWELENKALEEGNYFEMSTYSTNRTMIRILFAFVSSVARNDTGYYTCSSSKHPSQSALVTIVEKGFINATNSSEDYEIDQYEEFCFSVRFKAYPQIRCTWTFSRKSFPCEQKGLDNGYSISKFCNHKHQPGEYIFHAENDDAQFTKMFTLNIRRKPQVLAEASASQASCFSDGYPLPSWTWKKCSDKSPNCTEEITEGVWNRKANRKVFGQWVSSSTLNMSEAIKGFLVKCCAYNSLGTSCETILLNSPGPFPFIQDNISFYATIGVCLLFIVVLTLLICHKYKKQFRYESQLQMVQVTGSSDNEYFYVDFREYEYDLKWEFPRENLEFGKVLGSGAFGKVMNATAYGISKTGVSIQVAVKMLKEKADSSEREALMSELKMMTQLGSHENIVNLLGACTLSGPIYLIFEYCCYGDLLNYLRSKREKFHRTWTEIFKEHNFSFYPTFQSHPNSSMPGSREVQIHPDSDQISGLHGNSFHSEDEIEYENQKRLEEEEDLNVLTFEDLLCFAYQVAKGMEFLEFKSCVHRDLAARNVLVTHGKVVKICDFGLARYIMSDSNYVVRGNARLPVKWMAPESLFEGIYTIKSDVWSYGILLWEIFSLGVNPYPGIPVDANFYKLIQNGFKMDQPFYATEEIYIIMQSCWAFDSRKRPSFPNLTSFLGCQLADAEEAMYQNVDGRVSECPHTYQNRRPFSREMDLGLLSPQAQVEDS

[19] = molecular target: Non-receptor tyrosine-protein kinase TYK2 (Homo sapiens) (UniProt P29597); details: at 1 µM;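 further: values are mean percent inhibition of TYK2 kinase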
[20] = molecular target: T2, Tyrosine-protein kinase receptor TYRO3 (Homo sapiens) (UniProt Q06418); details: at 0.1 µM;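 further: reported percentages are averaged inhibition values of TYRO3 kinase activity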
T2 sequence (whole entry): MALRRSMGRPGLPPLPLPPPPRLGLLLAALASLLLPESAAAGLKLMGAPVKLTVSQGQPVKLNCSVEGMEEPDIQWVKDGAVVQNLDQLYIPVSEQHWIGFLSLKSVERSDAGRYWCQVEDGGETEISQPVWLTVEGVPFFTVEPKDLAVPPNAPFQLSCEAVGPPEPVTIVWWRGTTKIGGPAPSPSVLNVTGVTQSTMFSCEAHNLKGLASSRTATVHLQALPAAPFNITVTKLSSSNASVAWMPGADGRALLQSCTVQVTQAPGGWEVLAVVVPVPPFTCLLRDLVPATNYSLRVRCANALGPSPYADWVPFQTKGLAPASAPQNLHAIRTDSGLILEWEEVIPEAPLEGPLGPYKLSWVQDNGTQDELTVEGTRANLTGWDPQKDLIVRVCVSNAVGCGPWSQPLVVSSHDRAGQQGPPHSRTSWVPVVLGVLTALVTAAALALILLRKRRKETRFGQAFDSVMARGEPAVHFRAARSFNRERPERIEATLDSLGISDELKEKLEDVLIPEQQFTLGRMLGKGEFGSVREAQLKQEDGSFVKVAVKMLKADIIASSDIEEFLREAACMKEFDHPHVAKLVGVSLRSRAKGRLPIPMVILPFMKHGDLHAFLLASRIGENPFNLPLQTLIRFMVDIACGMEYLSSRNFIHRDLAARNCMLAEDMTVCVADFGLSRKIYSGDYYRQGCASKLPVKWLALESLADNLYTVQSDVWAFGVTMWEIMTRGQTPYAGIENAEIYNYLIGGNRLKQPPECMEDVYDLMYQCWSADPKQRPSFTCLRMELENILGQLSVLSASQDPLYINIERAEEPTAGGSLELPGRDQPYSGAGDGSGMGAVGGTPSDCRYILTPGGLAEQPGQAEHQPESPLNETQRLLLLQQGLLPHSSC

Chain of Fibroblast growth factor receptor 1 (Homo sapiens) (P11362 22-822 limits assumed): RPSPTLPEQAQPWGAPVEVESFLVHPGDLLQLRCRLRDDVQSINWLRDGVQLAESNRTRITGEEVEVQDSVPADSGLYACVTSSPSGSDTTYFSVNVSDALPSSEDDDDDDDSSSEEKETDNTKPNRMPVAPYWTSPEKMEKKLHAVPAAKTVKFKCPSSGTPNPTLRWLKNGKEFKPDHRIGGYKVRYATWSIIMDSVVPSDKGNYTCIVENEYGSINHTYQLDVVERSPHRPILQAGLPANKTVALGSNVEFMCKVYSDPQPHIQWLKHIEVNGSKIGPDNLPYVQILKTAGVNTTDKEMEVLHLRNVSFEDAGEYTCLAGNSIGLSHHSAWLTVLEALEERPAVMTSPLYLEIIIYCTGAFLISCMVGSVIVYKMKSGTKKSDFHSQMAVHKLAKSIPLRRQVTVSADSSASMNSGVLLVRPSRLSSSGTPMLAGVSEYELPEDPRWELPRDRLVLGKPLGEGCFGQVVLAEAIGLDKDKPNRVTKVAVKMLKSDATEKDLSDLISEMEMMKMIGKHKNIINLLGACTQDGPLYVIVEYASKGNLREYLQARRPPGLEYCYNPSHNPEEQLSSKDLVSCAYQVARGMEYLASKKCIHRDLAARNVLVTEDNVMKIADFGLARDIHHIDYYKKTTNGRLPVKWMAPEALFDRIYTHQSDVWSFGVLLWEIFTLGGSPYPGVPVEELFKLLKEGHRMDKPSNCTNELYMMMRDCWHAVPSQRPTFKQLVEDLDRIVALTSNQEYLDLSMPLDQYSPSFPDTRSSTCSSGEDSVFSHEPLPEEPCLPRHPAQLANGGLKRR
Chain of Tyrosine-protein kinase Fer (Homo sapiens) (P16591 whole entry, looked up): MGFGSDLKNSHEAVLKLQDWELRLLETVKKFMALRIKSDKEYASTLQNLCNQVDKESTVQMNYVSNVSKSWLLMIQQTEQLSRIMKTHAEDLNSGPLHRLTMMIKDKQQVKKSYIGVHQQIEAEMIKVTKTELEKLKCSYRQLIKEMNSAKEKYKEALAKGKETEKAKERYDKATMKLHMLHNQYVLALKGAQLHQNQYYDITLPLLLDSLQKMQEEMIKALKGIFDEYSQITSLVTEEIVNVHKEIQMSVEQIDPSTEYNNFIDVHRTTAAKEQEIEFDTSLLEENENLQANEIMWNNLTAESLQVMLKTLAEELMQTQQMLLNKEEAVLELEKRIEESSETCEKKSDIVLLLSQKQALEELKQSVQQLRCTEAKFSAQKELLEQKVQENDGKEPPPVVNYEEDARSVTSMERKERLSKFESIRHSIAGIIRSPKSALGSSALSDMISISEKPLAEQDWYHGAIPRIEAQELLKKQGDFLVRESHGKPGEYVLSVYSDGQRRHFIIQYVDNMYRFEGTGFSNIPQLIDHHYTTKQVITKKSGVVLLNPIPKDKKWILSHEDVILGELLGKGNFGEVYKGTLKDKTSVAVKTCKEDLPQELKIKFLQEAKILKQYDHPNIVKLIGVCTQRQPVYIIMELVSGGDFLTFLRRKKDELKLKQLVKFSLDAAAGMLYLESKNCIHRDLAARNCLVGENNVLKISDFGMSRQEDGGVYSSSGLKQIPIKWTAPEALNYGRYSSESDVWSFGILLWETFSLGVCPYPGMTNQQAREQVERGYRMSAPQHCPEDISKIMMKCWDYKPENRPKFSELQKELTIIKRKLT
Chain of Tyrosine-protein kinase Fgr (Homo sapiens) (P09769 2-529 limits assumed): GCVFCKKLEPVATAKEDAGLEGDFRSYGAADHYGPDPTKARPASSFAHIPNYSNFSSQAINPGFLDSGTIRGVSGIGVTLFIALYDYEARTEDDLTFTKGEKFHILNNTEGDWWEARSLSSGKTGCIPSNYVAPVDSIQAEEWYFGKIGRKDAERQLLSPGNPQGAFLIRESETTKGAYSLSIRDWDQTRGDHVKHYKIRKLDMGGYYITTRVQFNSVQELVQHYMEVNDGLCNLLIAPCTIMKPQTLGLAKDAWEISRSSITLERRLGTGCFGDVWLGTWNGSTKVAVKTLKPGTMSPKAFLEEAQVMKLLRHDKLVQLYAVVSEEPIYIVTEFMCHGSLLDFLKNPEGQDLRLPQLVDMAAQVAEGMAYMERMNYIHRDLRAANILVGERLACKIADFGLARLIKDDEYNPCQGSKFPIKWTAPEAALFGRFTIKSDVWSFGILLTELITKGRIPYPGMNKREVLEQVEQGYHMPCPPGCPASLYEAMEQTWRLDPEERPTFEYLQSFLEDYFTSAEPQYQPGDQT
Chain of Non-receptor tyrosine-protein kinase TYK2 (Homo sapiens) (P29597 whole entry): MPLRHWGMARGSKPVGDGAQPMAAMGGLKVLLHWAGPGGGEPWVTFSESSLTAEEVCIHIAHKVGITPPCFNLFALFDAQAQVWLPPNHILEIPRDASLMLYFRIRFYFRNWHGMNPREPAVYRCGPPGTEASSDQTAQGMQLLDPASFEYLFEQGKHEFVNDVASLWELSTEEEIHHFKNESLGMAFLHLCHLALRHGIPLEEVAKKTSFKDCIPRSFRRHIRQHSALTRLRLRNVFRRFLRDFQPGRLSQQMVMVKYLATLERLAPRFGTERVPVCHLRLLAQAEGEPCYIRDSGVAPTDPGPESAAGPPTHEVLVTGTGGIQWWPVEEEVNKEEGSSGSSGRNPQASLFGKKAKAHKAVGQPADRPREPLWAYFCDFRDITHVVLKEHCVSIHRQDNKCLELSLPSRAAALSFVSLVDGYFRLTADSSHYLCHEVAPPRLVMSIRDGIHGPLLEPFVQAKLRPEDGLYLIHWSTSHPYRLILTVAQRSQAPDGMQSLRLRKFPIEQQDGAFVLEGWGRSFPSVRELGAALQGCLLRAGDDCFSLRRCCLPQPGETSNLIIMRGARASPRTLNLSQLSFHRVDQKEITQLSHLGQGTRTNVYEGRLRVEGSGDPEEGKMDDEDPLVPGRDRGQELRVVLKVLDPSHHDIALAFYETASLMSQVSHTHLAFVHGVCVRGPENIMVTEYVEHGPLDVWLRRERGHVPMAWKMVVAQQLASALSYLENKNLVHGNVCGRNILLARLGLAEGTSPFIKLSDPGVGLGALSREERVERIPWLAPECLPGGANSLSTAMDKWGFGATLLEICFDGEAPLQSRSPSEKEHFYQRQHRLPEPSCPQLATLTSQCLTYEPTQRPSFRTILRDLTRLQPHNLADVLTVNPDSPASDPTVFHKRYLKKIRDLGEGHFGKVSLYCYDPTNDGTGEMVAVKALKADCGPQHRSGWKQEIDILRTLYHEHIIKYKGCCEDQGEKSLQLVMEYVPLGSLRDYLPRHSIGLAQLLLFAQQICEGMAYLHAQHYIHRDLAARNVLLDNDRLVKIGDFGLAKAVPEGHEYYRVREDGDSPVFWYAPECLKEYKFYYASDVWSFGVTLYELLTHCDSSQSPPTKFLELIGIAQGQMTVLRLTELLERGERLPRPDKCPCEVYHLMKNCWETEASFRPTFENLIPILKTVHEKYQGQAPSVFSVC
Chain of Fibroblast growth factor receptor 3 (Homo sapiens) (P22607 23-806 limits assumed): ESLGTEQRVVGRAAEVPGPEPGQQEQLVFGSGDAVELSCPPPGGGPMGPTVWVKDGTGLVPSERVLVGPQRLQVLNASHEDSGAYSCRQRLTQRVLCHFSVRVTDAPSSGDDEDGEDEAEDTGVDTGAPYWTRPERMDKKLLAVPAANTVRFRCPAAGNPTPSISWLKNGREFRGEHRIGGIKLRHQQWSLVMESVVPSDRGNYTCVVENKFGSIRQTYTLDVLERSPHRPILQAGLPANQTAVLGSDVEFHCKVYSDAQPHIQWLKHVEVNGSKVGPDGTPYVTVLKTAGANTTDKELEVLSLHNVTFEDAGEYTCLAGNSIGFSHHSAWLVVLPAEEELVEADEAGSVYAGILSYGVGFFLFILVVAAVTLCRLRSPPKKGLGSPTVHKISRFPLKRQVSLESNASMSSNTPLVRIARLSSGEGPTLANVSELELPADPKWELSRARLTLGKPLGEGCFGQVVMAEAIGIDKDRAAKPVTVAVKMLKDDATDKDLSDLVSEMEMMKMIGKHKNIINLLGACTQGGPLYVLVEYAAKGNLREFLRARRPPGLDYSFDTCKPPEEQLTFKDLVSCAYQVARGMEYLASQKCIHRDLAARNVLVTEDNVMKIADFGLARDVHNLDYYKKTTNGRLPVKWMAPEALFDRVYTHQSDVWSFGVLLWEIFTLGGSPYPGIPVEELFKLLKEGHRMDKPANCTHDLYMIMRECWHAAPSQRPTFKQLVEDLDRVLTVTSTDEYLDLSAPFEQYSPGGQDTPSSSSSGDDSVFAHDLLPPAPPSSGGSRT
Chain of Tyrosine-protein kinase Fes/Fps (Homo sapiens) (P07332 whole entry): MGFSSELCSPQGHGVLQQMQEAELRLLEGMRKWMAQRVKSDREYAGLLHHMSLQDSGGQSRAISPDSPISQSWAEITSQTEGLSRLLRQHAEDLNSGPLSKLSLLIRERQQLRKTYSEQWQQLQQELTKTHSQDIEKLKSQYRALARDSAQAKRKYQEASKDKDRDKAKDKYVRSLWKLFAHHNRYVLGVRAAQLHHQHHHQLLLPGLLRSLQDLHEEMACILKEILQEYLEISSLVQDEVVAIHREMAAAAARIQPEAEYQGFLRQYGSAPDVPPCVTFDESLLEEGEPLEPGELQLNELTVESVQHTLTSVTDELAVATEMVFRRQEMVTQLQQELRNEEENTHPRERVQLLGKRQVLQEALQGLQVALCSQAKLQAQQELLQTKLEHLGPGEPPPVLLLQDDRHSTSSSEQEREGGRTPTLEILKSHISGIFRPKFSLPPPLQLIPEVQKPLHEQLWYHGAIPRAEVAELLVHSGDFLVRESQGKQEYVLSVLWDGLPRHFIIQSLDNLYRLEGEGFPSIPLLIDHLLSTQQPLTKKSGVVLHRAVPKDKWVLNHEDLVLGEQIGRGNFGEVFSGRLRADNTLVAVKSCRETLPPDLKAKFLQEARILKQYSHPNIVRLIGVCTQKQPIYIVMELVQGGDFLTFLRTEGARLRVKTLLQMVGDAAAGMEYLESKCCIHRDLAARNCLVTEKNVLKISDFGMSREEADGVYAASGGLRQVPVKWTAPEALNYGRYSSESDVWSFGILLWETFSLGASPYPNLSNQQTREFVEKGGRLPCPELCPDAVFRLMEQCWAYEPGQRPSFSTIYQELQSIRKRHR

Compound	inhibition [1] [%]	inhibition [2] [%]	inhibition [3] [%]	inhibition [4] [%]	inhibition [5] [%]	inhibition [6] [%]	inhibition [7] [%]	inhibition [8] [%]	inhibition [9] [%]	inhibition [10] [%]	inhibition [11] [%]	inhibition [12] [%]	inhibition [13] [%]	inhibition [14] [%]	inhibition [15] [%]	inhibition [16] [%]	inhibition [17] [%]	inhibition [18] [%]	inhibition [19] [%]	inhibition [20] [%]
CCS(=O)(=O)c1ccc(OC)c(Nc2ncc(-c3cccc(-c4ccccc4F)c3)o2)c1	2.29	-0.07	0.23	6.92	40	29.3	60.6	29.3	65.5	3.01	16.3	11.9	52.1	24.9	68.4	6.25	30	5.31	1.31	3.28
Cc1ccc(NC(=O)c2ccoc2)cc1-c1ccc(C(=O)NCC2CC2)cc1	-0.39	2.83	1.55	11.2	3.99	0.64	3.44	2.69	5.14	1.47	1.63	2.23	3.07	1.47	8.07	0.8	0.9	-5.38	-0.16	0.97
CN(c1ccc(NC(=O)Nc2c(Cl)cccc2Cl)cc1)c1ccnc(Nc2cccc(CS(C)(=O)=O)c2)n1	77.2	11.1	22.5	6.14	-0.4	3.91	13.4	0.14	5.59	2.62	2.06	24.3	51.9	38.5	51	78.2	84.9	28.2	1.51	4.61
Fc1ccc(-c2ncn(C3CCNCC3)c2-c2ccnc(Oc3ccc(Oc4ccccc4)cc3)n2)cc1	5.54	3.48	4.42	6.98	2.81	6.96	5.56	7.61	5.27	-7.37	3.31	-0.13	4.83	-0.48	3.29	2.97	1.85	-3.32	-3.59	1.47
Cc1ccc(C(=O)NC2CCC2)cc1-c1ccc(C(=O)NCC2CC2)cc1	2.82	2.48	1.75	5.21	0.27	2.36	3.31	3.29	3.04	0.25	1.12	0.84	4.82	1.31	-0.61	0.07	1.62	0.48	-2.49	1.07
COc1cc(N2CCN(C(C)C)CC2)ccc1Nc1nc(Nc2ccc(F)cc2C(=O)NC[C@@H](O)CO)c2cc[nH]c2n1	60.2	4.45	20.1	-0.71	5.9	1.11	1.86	1.06	3.63	-2.86	-2.11	4.37	1.14	1.41	1.28	1.53	2.54	0.41	-2.95	2.87
CS(=O)(=O)CCNCc1cc(-c2cc3c(Nc4ccc(OCc5cccc(F)c5)c(Cl)c4)ncnc3s2)cs1	7.65	4.73	5.27	5.5	3.17	7.79	8.79	6	6.34	5.68	1.36	2.51	4.32	0.1	0.78	2.69	6.93	-4.23	-4	2.21
CCc1nccc2c1nc(-c1nonc1N)n2CC	7.31	0.14	1.26	-0.52	-4.23	-1.59	3.19	-0.24	2.1	-1.31	1.32	-0.77	3.85	-0.82	1.6	-0.04	0.33	-2.37	-2.82	-0.74
NC(=O)c1cc(-c2ccc(F)cc2)cc(-c2ccncc2)c1N	1.93	3.18	3.59	5.1	3.07	1.81	4.41	4.84	2.54	-4.89	-0.36	5.32	3.24	0.41	0.85	3.14	2.01	-6.54	-2.58	4.68
Fc1ccc(-c2ncn(C3CCNCC3)c2-c2ccnc(Oc3ccc(F)c(F)c3)n2)cc1	3.96	2.73	2.2	-3.39	0.21	0.37	2.12	0.74	2.67	-2.57	-4.24	2.76	3.69	0.45	4.56	-1.09	4.18	-2.41	-5.44	1.82
O=C(Nc1n[nH]c2nc(-c3ccc(O)cc3)c(Br)cc12)C1CC1	7.42	3.04	3.83	7.1	21.4	7.18	17.9	8.23	12.5	0.04	3.05	7.15	21.3	2.34	17.7	5.54	25.7	4.14	17.6	10.4
CCS(=O)(=O)c1ccc(OC)c(Nc2ncc(-c3ccccc3Cl)o2)c1	2.34	0.35	0.33	2.09	7.29	6.83	33	6.65	32.4	3.96	4.03	3.37	17	3.73	13.8	2.1	21.1	7.14	-1.06	5.33
NC(=O)c1cc(-c2ccncc2)cc(-c2ccccc2)c1N	4.57	3.8	3.92	8.68	6.54	5.47	8.42	7.6	6.17	0.6	1.49	6.05	27	1.74	5.65	-1.2	4.55	-0.35	-2.55	2.62

Reference: ChEMBL document CHEMBL1961873, “Compounds: GSK PKIS; Assays: Nanosyn kinase panel” (2012)
